# Assay outcomes deposited in PubChem BioAssay by National Center for Advancing Translational Sciences (NCATS).
# Compounds with a hit are over-represented: about 0.5% of the library has one in this group of screens.
# TexasRed fluor – Texas Red fluorescence interference in TRb-SRC2 counter-screen; Potency, µM (titrated, usually from 106 µM), for inactives: top-dose fluorescence change, negative = quenching; TRb/SRC2 Texas Red total fluorescence interference; 280,000 tested, 0.29% active; active = well fitted curve in either direction with a large enough effect; inconclusive = small, poorly fitted or top-dose-only effect; also: potency is read from the fitted curve at half-maximal effect; % is scaled to controls: 0 for no effect and ±100 for the full control effect
#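 Flags fluorescent or light-absorbing compounds by total fluorescence, S + 2P, at 555 nm excitation and 632 nm emission. Mixture: 20 nM Texas Red SRC2 peptide, 0.6 uM human TRb LBD, 1 uM T3, 5% DMSO; compound exposure 5 h at ambient temperature.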
# Menin-MLL FL inh – inhibitors of human menin-MLL interaction, wild-type MLL peptide; Fluorescence polarization, fluorescein-MLL peptide displacement from menin; FP activity change, % at 61.4 µM; 290,000 tested, under 10 active; AID 1766; active = well fitted curve in the direction sought with a large enough effect in the polarisation, not every such curve was filed as active; inconclusive = small, poorly fitted or top-dose-only effect, or effect the other way, or a change in a side signal; inactive = no such curve, though single readings can be large or run the other way; the % refers to the polarisation; also: % of control where 0% means no effect
# TRb SRC2 PPI – disrupts binding of human TR beta to SRC2. P10828. AID 1469. Potency, µM (titrated, usually from 106 µM), for the others: top-dose activity change, negative = inhibition, hits mostly inhibitors. TRbeta-SRC2 peptide binding, fluorescence polarization; receptor liganded with 1 µM T3. 280,000 tested, 0.065% active; active = well fitted inhibition curve with a large enough effect; inconclusive = small, poorly fitted or top-dose-only effect, or effect the other way;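 also: potency is read from the fitted curve at half-maximal effect; plate controls were bound peptide for no effect and peptide without receptor for full effect; nearly all actives have a fitted effect of over 50% in size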
# Target sequence (P10828 whole entry, looked up): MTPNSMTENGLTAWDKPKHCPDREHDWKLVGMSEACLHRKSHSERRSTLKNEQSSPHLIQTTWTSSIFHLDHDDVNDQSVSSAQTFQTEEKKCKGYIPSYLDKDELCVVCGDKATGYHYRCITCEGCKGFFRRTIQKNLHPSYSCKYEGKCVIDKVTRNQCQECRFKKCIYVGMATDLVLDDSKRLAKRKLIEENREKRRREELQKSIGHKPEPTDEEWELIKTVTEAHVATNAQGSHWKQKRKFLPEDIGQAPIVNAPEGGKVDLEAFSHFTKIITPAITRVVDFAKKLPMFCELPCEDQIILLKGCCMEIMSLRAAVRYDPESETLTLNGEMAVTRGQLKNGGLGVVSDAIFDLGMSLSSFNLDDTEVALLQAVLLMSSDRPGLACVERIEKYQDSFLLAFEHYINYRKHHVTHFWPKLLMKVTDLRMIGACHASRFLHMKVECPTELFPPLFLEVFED
#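 Binding of a 20-amino-acid Texas Red SRC2 peptide (20 nM) to TRb ligand-binding domain (0.6 uM) with agonist T3 at 1 uM was followed by fluorescence polarization after a 5 hr room-temperature incubation.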
# MLL CXXC-DNA inh – MLL CXXC-DNA interaction inhibition. AID 2662. MLL-CXXC / FITC-HOXA9 DNA fluorescence polarization. 290,000 tested, 0.037% active. Potency, µM (doses to about 115 µM), inactives show top-dose activity change, negative = inhibition, usual class: inhibitors; active = well fitted inhibition curve with a large enough effect in the polarisation, with a control signal flat, not every such curve was filed as active; inconclusive = small, poorly fitted or top-dose-only effect, or effect the other way, or a change in a side signal; inactive = no such curve, though single readings can be large or run the other way; the % refers to the polarisation; also: potency is read from the fitted curve at half-maximal effect
#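 Steps: dispense CXXC domain solution (7 uM) → pin compounds or unlabeled HOX-A9 DNA control → 5 min ambient → add FLSN-HOX-A9 solution (50 nM) → spin → 30 min ambient → fluorescence polarization. Tris pH 7.5/NaCl/DTT/BSA buffer.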
# RGS12 GoLoco inh – RGS12 GoLoco-Gai1 interaction inhibition | Gai1:RGS12 GoLoco peptide FP, rhodamine, 10 min | P63096 | 230,000 tested, 0.44% active | Potency, µM (top dose mostly 61.6 µM), for the others: at the highest dose activity, negative = inhibition, most hits filed as inhibitors; active = well fitted inhibition curve with a large enough effect, not every such curve was filed as active; inactive = no such curve, though single readings can be large or run the other way; also: potency is read from the fitted curve at half-maximal effect; % is scaled to controls: 0 for no effect and ±100 for the full control effect; nearly all actives have a fitted effect of over 30% in size
# Menin MLL FP TR – menin-MLL binding inhibition, Texas Red mutant peptide; AID 1768; Menin + Texas Red MLL mutant peptide, fluorescence polarization; O00255; Potency, µM (titrated, usually from 61.6 µM), without a hit: at the top dose FP activity change, negative = inhibition, usual class: inhibitors; 270,000 tested, 0.23% active; active = well fitted inhibition curve with a large enough effect in the polarisation, with a control signal flat, not every such curve was filed as active; inconclusive = small, poorly fitted or top-dose-only effect, or effect the other way, or a change in a side signal; inactive = no such curve, though single readings can be large or run the other way; the % refers to the polarisation; also: potency is read from the fitted curve at half-maximal effect; % of control where 0% means no effect
# * marks the source's active call; other numbers are inactive results; u = inconclusive; x = no result shown; ! = not confirmed by another sample; [ ] = another dose, or the depositor's remark.
SMILES,TexasRed fluor,Menin-MLL FL inh,TRb SRC2 PPI,MLL CXXC-DNA inh,RGS12 GoLoco inh,Menin MLL FP TR
Cc1ccc(O)c(Nc2c3ccccc3nc3ccccc23)c1,x,-12.2,x,30.4%,x,12.6µM*
CCN(CC)c1ccc(N=Cc2ccccc2[N+](=O)[O-])cc1,30.0%,0.6,u,6.7%,7.7%,17.8µM*
CCOc1cccc(CNc2ccc(O)cc2)c1OCc1ccc(Cl)cc1,u,-1.3,35.5µM*,-0.8%,-22.5%,31.6µM*
COc1ccccc1C1=Nn2c(nnc2-c2ccccc2C)SC1,-1.8%,u,-7.0%,x,x,0.7%
CC1=NC(=O)C(N=Nc2cccc(C(=O)O)c2)N1c1ccccc1 (centres undefined),-6.8%,2.8,2.1%,u,20µM*,18.2%
C[N+]1(CCC[N+]2(C)C[C@H]3[C@H](C2)[C@H]2C=C[C@@H]3CC2)CCOCC1 (some centres undefined),x,x,x,x,-3.4%[14.2 µM],x
O=C(Nc1nc(-c2ccccc2)cs1)C1COc2ccccc2O1 (centres undefined),-4.2%,4.6,-1.3%,17.1%,-0.8%,-19.5%
COc1ccc(CCNC(=O)c2cn(C)c3ccc(S(=O)(=O)N4CCOCC4)cc3c2=O)cc1OC,-0.3%,x,-2.5%,-15.3%,x,x
CC(Sc1nc(=O)cc(N)n1CCc1ccccc1)C(=O)Nc1ccc(Cl)cc1 (centres undefined),2.3%,x,7.9%,x,x,x
Cc1ccc(S(=O)(=O)O[C@H]2CC(C(C)(C)C)CC[C@@H]2c2ccccc2)cc1 (some centres undefined),x,x,x,x,4.6%[14.2 µM],x
CN1CCc2c(sc3c2C(=O)NC(c2ccc(C(C)(C)C)cc2)N3)C1 (centres undefined),20.1%,x,-6.0%,x,x,x
O=C(Nc1ccc2nn(-c3ccccc3)nc2c1)c1ccc(-c2cccc(Cl)c2)o1,5.8%,x,-1.1%,x,x,x
C=CCCCCCCCCCBr,-2.5%,-0.2,0.7%,x,x,-1.6%
COc1ccccc1CNc1nc(-c2ccoc2)nc2ccccc12,x,29.9,x,x,29.0%,7.5%
CS(=O)(=O)n1nc(-c2ccc(Cl)cc2)nc1N,-6.3%,0.2,-5.8%,-14.3%,2.1%,3.8%
CC(=O)N[C@@H](CSC(=O)[C@]1([C@@H](O)C(C)C)NC(=O)[C@H](C)[C@@H]1O)C(=O)O,-35.0%[11.2 µM],-1.8[11.7 µM],1.8%[11.2 µM],x,17.2%[14.2 µM],-0.8%[11.7 µM]
O=C(CN1CCOCC1)OCCCc1ccccc1,0.6%,-3.0,-6.9%,2.4%,-3.2%,u
Cn1c(=O)c(NCCc2ccccc2)c2c3c(cccc31)C(=O)c1ccccc1-2,44.7µM*[fluorescent],u,28.2µM*,u,4.47µM*,u
CCc1ccccc1N1CC(c2nc3ccccc3n2CCOc2ccc(Cl)c(C)c2)CC1=O (centres undefined),-3.4%,x,1.1%,x,x,x
Cc1cc(C)nc(SCC(=O)N/N=C/c2cccn2-c2ccc(O)cc2)n1,-5.9%,0.7,-2.5%,13.4%,3.16µM*,8.6%
c1ccc2[nH]c(-c3ccnc4ccccc34)nc2c1,-4.1%,-7.3,-2.6%,3.2%,25.1µM*!,17.0%
Cc1ccc(C)c(NC(=O)C(=O)NCCc2csc3nc(-c4ccccc4C)nn23)c1,22.4µM*[quencher],x,-15.1%,x,x,x
Cc1cccc(NC(=S)NC(=O)c2cc(-c3ccccc3)nc3ccccc23)c1,-0.8%,-0.6,-8.5%,-1.4%,7.7%,35.5µM*
CC[C@H]1O[C@]2(CC[C@@H]1C)C[C@@H]1C[C@@H](C/C=C(\C)C[C@@H](C)/C=C/C=C3CO[C@@H]4[C@H](O)C(C)=C[C@@H](C(=O)O1)[C@]34O)O2,-5.6%[201 µM],x,3.1%[201 µM],x,x,x
CC(C)c1ccc(OCC(=O)N(c2ccccn2)C2CCCCC2)cc1,5.62µM*[quencher],0.0,-26.3%[53 µM],18.2%,3.6%,-0.3%
SMILES,TexasRed fluor,Menin-MLL FL inh,TRb SRC2 PPI,MLL CXXC-DNA inh,RGS12 GoLoco inh,Menin MLL FP TR
O=C(CCCOc1ccc(Cl)cc1Cl)N/N=C/c1ccccc1,-4.5%,2.7,6.3%,-3.9%,-11.7%,18.4%
Cc1cc(=O)n2[nH]c(-c3ccsc3-n3c(C)ccc3C)cc2n1,-11.5%,u,-1.0%,-1.2%,31.9%,x
CCN(CC)C1=CC2=CC(=C(C#N)C#N)CCC2CC1 (centres undefined),3.5%,u,3.4%,u,24.8%,u
Cn1c(=O)cc2c3c(c(N4CCCCC4)ccc31)C(=O)c1ccccc1-2,u,u,u,u,15.8µM*,x
Cc1c(Cl)cccc1Cl,-0.3%[201 µM],x,-0.1%[201 µM],x,x,x
CCc1ccc(S(=O)(=O)c2cn(C)c3cc(N4CCCCC4C)c(F)cc3c2=O)cc1 (centres undefined),112µM*[quencher],x,-24.0%,x,x,x
CC(=O)Nc1ccc(Nc2c3c4c(cccc4n(C)c2=O)C(=O)c2ccccc2-3)cc1,0.8%,u,-1.9%,-1.2%,14.1µM*,-9.5%
